Eya2 inh = inhibitors of human Eya2 phosphatase activity; Potency, µM (doses to about 76.9 µM), for inactives: at the highest dose activity, negative = inhibition, most hits filed as inhibitors; hit rate 0.006% among 330,000; AID 488837; recombinant Eya2, OMFP fluorescence dephosphorylation (OMFP is methylfluorescein phosphate)
Target sequence (O00167 whole entry, looked up): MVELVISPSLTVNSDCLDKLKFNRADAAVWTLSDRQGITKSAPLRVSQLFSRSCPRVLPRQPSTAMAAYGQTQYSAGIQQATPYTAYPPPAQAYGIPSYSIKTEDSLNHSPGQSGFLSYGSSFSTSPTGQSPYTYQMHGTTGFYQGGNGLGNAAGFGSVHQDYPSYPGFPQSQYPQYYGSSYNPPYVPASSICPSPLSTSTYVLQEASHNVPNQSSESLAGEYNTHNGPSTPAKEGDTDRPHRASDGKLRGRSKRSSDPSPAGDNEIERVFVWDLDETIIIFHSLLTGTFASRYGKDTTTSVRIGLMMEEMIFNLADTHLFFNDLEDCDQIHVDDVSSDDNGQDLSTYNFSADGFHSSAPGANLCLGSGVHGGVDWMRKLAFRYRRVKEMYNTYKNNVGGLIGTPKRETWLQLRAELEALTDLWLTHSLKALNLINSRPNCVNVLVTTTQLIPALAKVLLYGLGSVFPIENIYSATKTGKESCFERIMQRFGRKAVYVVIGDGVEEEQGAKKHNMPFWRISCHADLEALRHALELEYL
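Eya2 (0.2 uM) preincubated 10 min at ambient with compound, then OMFP substrate added at 50 uM; 10 min reaction in 50 mM HEPES pH 7.5, 50 mM NaCl, 5 uM MgCl2, 0.05% BSA, 1 mM DTT. Fluorescence read at Ex 485/Em 525 nm.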
RGS4 inhibitor = inhibitors of human regulator of G protein signaling 4; P49798; Transcreener GDP fluorescence polarization, RGS4-accelerated GTP hydrolysis; Potency, µM (titrated, usually from 114 µM), for inactives: top-dose activity change, negative = inhibition, usual class: inhibitors; hit rate 0.039% among 390,000; further: nearly all actives have a fitted effect of over 75% in size
Target sequence (P49798 whole entry, looked up): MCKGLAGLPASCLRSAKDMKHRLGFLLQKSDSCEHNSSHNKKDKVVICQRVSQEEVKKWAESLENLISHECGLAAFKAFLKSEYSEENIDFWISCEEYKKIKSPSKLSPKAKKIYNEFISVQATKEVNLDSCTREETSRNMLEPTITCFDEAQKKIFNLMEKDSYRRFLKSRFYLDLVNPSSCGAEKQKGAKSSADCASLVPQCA
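MLSMR compounds (23 nl, pin-transferred) preincubated 10 min at room temperature with a 500nM (2x) first reagent, then RGS4 at 900nM (2x) plus Transcreener GDP mix added; fluorescence polarization (620/688 nm) read before and after 90 min at 30 °C.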
uPA generation = blocks generation of uPA at the cell surface. cell surface uPA generation assay, qHTS. Potency, µM (doses to about 38.3 µM), inactives show at the top dose activity change, negative = inhibition, actives largely listed as inhibitors. hit rate 0.31% among 330,000. AID 540303; active means well fitted inhibition curve with a large enough effect; inconclusive means small, poorly fitted or top-dose-only effect; inactive means no such curve, though single readings can be large or run the other way; tested in mouse RAW 264.7 cells; further: nearly all actives have a fitted effect of over 55% in size
BCR signal inh = blocks chronic active B-cell receptor signaling; ABC-DLBCL IkBa-CBG/CBR reporter, luminescence ratio, 4 h; Potency, µM (top dose mostly 46.1 µM), without a hit: at the highest dose activity change, negative = inhibition, usual class: inhibitors; hit rate 0.05% among 340,000; active means well fitted inhibition curve with a large enough effect in the signal ratio, with a control signal flat, not every such curve was filed as active; inconclusive means small, poorly fitted or top-dose-only effect, or effect the other way, or a change in a side signal; the % refers to the signal ratio;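 further: plate controls were basal doxycycline-induced cells for no effect and cells given 10 µM MG132 for full effect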
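Compounds up to 46 uM were incubated four hours with TMD8 cells whose green CBG68 luciferase is fused to IkappaBalpha; red CBR luminescence normalised the signal, and concentration-effect curves were fitted to fusion, red and ratio data.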
GCN5L2 inh = blocks human GCN5L2 histone acetyltransferase | Q92830 | Potency, µM (top dose mostly 58.9 µM), for inactives: top-dose activity change, negative = inhibition, actives largely listed as inhibitors | hit rate 0.21% among 390,000 | AID 504327 | GCN5L2 HAT assay, ThioGlo1 CoA-SH fluorescence
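Free CoA generated was detected with ThioGlo1 (50uM) fluorescence at Ex340nm/Em540nm, read immediately and after 20 min at room temperature. Enzyme, 20 nM in HEPES pH 7.5 buffer, saw compounds 15 min before adding 75uM H3(1-25) peptide and 70uM acetyl-CoA.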
USP2a inh = USP2a (human) protease inhibition. AID 463254. O75604. USP2 core, Ub-CHOP2 coupled fluorogenic reporter, 485/531. Potency, µM (series often up to 38.3 µM), for the others: at the top dose activity change, negative = inhibition, usual class: inhibitors. hit rate 0.01% among 330,000;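 further: plate controls were DMSO wells for no effect and full inhibition by NEM control for full effect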
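Cell-free coupled assay: 10nM USP2 core preincubated 30min RT with compound in Tris-HCl pH 8.0/CaCl2/CHAPS buffer, then 25nM Ub-CHOP2 and 25nM reporter substrate; fluorescence (Ex 485/Em 531) read after 60min RT, normalized to NEM inhibition, concentration-response curves fitted.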
Starred values were filed as active, the others as inactive; u = inconclusive; x = no result shown; ! = not active in a repeat; [ ] = another dose, or the depositor's remark. Only some compounds are listed: those with a hit (about 0.52% of all), similar ones and a draw of the others. Unless noted, the call rests on the fitted dose curve; in most records, active means well fitted curve in the direction sought with a large enough effect; inconclusive means small, poorly fitted or top-dose-only effect, or another doubt; inactive means no such curve, though single readings can be large; an effect the other way counts as inactive or inconclusive. Unless noted, on the % scale 0 is the no-effect control and ±100 the full control effect; potency means the concentration at half of the fitted maximal effect.

SMILES	Eya2 inh	RGS4 inhibitor	uPA generation	BCR signal inh	GCN5L2 inh	USP2a inh
CCc1cc(=O)oc2c3c(cc(OCC(=O)NCCCC(=O)O)c12)OC(C)(C)CC3	-16%	1%	-4%	1%	10µM*	3%
N/C(=N\OC(=O)/C=C/c1ccccc1Cl)c1ccccn1	-17%	-4%[11.4 µM]	3.5µM*	u	-6%	0%
O=C(O)c1cccc(CN2C(=O)SC(Nc3cccc4ccccc34)C2=O)c1 (centres undefined)	-4%	-34%	-9%	11%	14µM*	-1%
Cc1cc(C)c(Cn2c(=O)n(CCCCC(=O)NCc3ccccc3Cl)c(=O)c3ccccc32)c(C)c1	x	12%	x	x	0%	x
Cc1cccc(NC(=O)N2CC=C(c3c[nH]c4ccccc34)CC2)c1C	x	-3%	x	x	-2%	x
CC1CCC(C(C)C)C(OC(=O)Cn2c(-c3ccccc3)[n+](C)c3ccccc32)C1 (centres undefined)	3%	-9%	4.5µM*!	u	-5%	6%
COc1ccc(N2CSC3=C(C#N)C(c4cccc(OC)c4OC)CC(=O)N3C2)cc1 (centres undefined)	0%	u	-24%	u	u	1%
CCC(=O)N1c2nc(C(C)C)nn2C2(CCCCC2)[C@@H]2CCCC[C@@H]21	x	4%	x	x	-1%	x
O=C(CSc1nccn1Cc1ccccc1)Nc1ccccc1	-1%	-51%	5%	1%	-5%	0%
Nc1ccc(-c2nc3cc(N)ccc3o2)cc1	7%	23%	u	-6%	u	0%
CN(C)C(=O)c1ccc(-c2nc(N(C)C)c3ccccc3n2)cc1	x	x	x	x	-3%	x
CC(C)(C)c1nn(-c2ccccc2)c2[nH]c(=O)c(CNCc3ccco3)cc12	-3%	-13%[11.4 µM]	-5%	0%	6%	-1%
Cc1ccc(C)c(CNc2ccc(S(=O)(=O)N3CCCCC3)cc2)c1	4%	19%	2.5µM*	0%	-8%	2%
Nc1nn(-c2ccccc2)c(N)c1N=Nc1ccc2c(c1)OCO2	0%	8%	-3%	u	-5%	0%
CN1CC(=O)N2C(c3cccc([N+](=O)[O-])c3)c3[nH]c4ccccc4c3C[C@H]2C1=O (some centres undefined)	-1%	12%	0.4µM*	1%	-1%	3%
COc1ccc(CCNC(=O)c2c[nH]n3c(=O)c(Cc4ccccc4Cl)c(C)nc23)cc1OC	x	-17%	x	u	28µM*	x
O=S(=O)(Nc1cc(Br)cc2cccnc12)c1cccc2ccccc12	x	0%	x	x	x	x
Cc1ccc(C(=O)Nc2nc(-c3ccccn3)cs2)s1	-12%	-16%	4.5µM*	-15%	-8%	-3%
O=S1(=O)N[C@@H](CC2CCCCC2)COc2cc(Br)ccc21	-4%	9%	1.6µM*	6%	-4%	0%
COc1cccc(Cc2nc3ccccc3nc2SCC(=O)NCc2ccc(C)cc2)c1	x	-21%	x	x	-12%	x
O=c1[nH]c(=S)[nH]c2c1C(c1ccc(Br)cc1)c1c([nH]c(=S)[nH]c1=O)O2	-1%	u	1%	1%	14µM*	u
COc1ccc(NC(=O)O/N=C/c2c(C)nn(C(C)(C)C)c2C)cc1	-28%	-19%	2µM*	-11%	1%	0%
Nc1c(C(=O)NCc2cccs2)nnn1CC(=O)Nc1cccc(F)c1	x	-16%	x	x	-1%	x
CCC1CCc2sc(C(=O)OCC(=O)N(CCOC)c3c(N)n(Cc4ccccc4)c(=O)[nH]c3=O)cc2C1 (centres undefined)	-8%	-3%	-27%	-8%	0%	0%
COC(=O)C1=C(C(=O)OC)[C@@H]2N(Cc3ccccc3)c3ccccc3[C@@]23C[C@@H](C(=O)OC)N(C(=O)c2ccc(Br)cc2)C3=N1	2%	-4%	u	0%	-1%	2%
SMILES	Eya2 inh	RGS4 inhibitor	uPA generation	BCR signal inh	GCN5L2 inh	USP2a inh
COc1ccc(-c2nsc3c(N4CCCCC4C)ncnc23)cc1 (centres undefined)	-3%	-15%	3.2µM*	u	2%	2%
CCCC(=O)OCCNc1cc(Sc2nccn2C)c2nonc2c1[N+](=O)[O-]	-4%	u	-3%	2.9µM*	-2%	3%
CCCCCCCC/C=C\CCCCCCCCCCCC(=O)O	x	x	x	x	8.9µM*	x
COc1ccc(/C=N/NC(=O)CCn2cnc(-c3ccccc3)c2-c2ccccc2)cc1	-13%	5%[11.4 µM]	1.1µM*	23µM*	-6%	-7%
COc1ccc(C(=O)Nc2ccccc2C(=O)NCc2cccnc2)cc1	-5%	1%	7.1µM*	0%	-3%	1%
CCN(CC)c1ccc(/C=C(/C#N)c2nc3ccccc3[nH]2)c(OC(C)C)c1	u	-19%	10µM*	u	-4%	u
Cc1[nH]n(-c2ccccc2)c(=S)c1C=Nc1cccc([N+](=O)[O-])c1	16%	-193%	-1%	3%	10µM*	-1%
COc1cc(/C=C/c2cc(C(=O)O)c3ccccc3n2)ccc1OC(F)F	9%	28%	2.8µM*	u	-16%	2%
O=C(Cc1ccc(N2CCNC2=O)cc1)N1CCCC(Nc2ccc(F)c(F)c2)C1 (centres undefined)	12%	6%	-16%	-18%	-13%	2%
COc1ccc(N2CCN(C(=O)c3cnn(-c4ccc(OC)cc4)c3C3CCN(C(=O)OC(C)(C)C)CC3)CC2)cc1	x	-7%	x	x	18%	x
CCOC(=O)N1CCN(c2nc(-c3cccc(OC)c3)cc(C(F)(F)F)n2)CC1	9%	u	-1%	3%	-12%	2%
Cc1cc(C)cc(NS(=O)(=O)c2ccc3oc(=O)ccc3c2)c1	16%	5%	x	1%	-2%[0.501 µM]	-1%
COC(=O)c1cc(NC(=O)CCc2c(C)nc3c(c(C)nn3C(C)(C)C)c2C)cc(C(=O)OC)c1	x	-2%	x	x	-2%	x
CN1CC(=O)N2C(c3ccc(Cl)cc3)c3[nH]c4ccccc4c3C[C@H]2C1=O (some centres undefined)	5%	16%	5.6µM*	u	-15%	0%
COc1ccc2noc3c2c1C(=O)c1ccccc1-3	x	-36%	10µM*	x	x	x
COc1ccc(C)c(-n2c(=O)n(Cc3ccccc3)c(=O)c3[nH]cnc32)c1	15%	-1%	u	u	-11%	6%
Cc1ccc(S(=O)(=O)N2CCCCC2CCNC(=O)C(=O)NCc2ccncc2)cc1 (centres undefined)	-7%	-34%	-3%	u	-10%	1%
CN1CCN(c2ncc3nc(-c4cc(F)cc(F)c4)c(=O)n(CCC#N)c3n2)CC1	x	x	x	x	25µM*	x
O=C(CSc1nnc(NC(=O)c2ccccc2F)s1)NCc1ccco1	7%	-9%	7.9µM*	-1%	-28%	1%
O=C(Nc1cccc2ccccc12)c1ccc([N+](=O)[O-])s1	-5%	11%	11µM*	u	0%	2%
COc1ccc(OC)c(C2CC(=O)N3CN(c4ccccc4)CSC3=C2C#N)c1 (centres undefined)	-19%	u	-12%	-4%	28µM*	-1%
CN(C)C(=O)/N=N/C(=O)N(C)C	-1%	3µM*	x	x	-9%	x
CC[C@H](C)[C@H](NC(=O)[C@H](Cc1ccc(O)cc1)NC(=O)[C@@H](NC(=O)[C@H](CCCN=C(N)N)NC(=O)[C@@H](N)CC(=O)O)C(C)C)C(=O)N[C@@H](Cc1cnc[nH]1)C(=O)N1CCC[C@H]1C(=O)N[C@@H](Cc1ccccc1)C(=O)N[C@@H](Cc1cnc[nH]1)C(=O)N[C@@H](CC(C)C)C(=O)O	x	x	x	x	9%	x
CC(=O)N1CCc2cc(S(=O)(=O)NC(CC(C)C)C(=O)NCCc3cccc(C)c3)ccc21 (centres undefined)	x	-13%	x	x	-5%	x

Screening results as filed in PubChem.
